In PubChem BioAssay AID1159580 (chemical genetic matrix, 2015):
The campaign covered roughly 5,500 compounds. About 2,000 (36%) were called active. Another 18% or so got no clear call; they are omitted. Rule as the data show it: active = normalized growth mostly below about 0.91 (no sharp cut-off); inconclusive = no clear call, values can overlap the other calls; inactive = mostly above about 0.92. The list shows a part of the results.

Assay: chemical genetic growth profiling, strain panel (AID 1159580);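 also: tested at 20 µM; growth read once vehicle control cultures reached saturation at 30 °C; 1 = growth at the plate median or of vehicle wells; lower values mean less growth of the strain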
Conditions: S. cerevisiae deletion strains, growth OD
[1] = locus YAL040C, strain CLN3, stronger effect = lower value
[2] = locus YCL061C, strain MRC1 (second series), stronger effect = lower value
[3] = locus YDR363W, strain ESC2, stronger effect = lower value
[4] = locus YER002W, strain NOP16, stronger effect = lower value
[5] = locus YGR229C, strain SMI1, stronger effect = lower value
[6] = locus YNL153C, strain GIM3, stronger effect = lower value
[7] = locus YNL175C, strain NOP13, stronger effect = lower value
[8] = locus YNL197C, strain WHI3, stronger effect = lower value
[9] = locus YNL224C, strain SQS1, stronger effect = lower value
[10] = locus YOR083W, strain WHI5 (second series), stronger effect = lower value
[11] = locus YPL241C, strain CIN2, stronger effect = lower value

Measured: normalized growth

CCc1c(C(=O)OC)ncc2[nH]c3cc(OC)c(OC)cc3c12
inactive: [1] 0.994 | [2] 0.994 | locus YDR150W, strain NUM1, stronger effect = lower value 0.995 | [3] 1 | [4] 0.99 | [5] 1.05 | locus YJR075W, strain HOC1, stronger effect = lower value 0.99 | locus YMR307W, strain GAS1, stronger effect = lower value 1.01 | [6] 0.984 | [7] 0.998 | [8] 0.992 | [9] 1.02 | [10] 1 | [11] 0.999

NC(=O)CNCCC(c1ccccc1)c1ccccc1
inactive: [1] 0.962 | [2] 0.987 | [3] 0.965 | [4] 0.969 | locus YGR078C, strain PAC10, stronger effect = lower value 0.993 | [5] 0.895 | [6] 1.04 | [7] 0.993 | [8] 1.01 | [9] 0.991 | [10] 1.03 | [11] 0.984
